PubChem BioAssay
“And” between values parts separate entries of the source, which are not always exact repeats. Equal entries are not always repeated. Results filed as inconclusive are left out. For some of these results: Entries with a potency or affinity are not part of this list. The source made the active and inactive calls.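 The calls were made as follows, unless noted: active = compounds whose cell count with miR-34 switched on is under 0.7 times the count with it off; inactive = the rest.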

Key:
[1] = blockers of polyQ-driven CASP3 activation – cell-based (AID 1583); conditions: polyglutamine-induced caspase-3 activation, cell assay; stronger effect = higher value;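 tested at 10 µM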
[2] = yeast 75Q aggregation reduction – 75Q-TubU reporter (AID 1593); conditions: Yeast 75Q polyglutamine aggregation reporter
[3] = restoration of touch response, mutant HTT neurons – whole organism, C. elegans mechanosensory neurons, N-terminal huntingtin (AID 1599); conditions: C. elegans polyQ-huntingtin mechanosensory neurons, stronger effect = higher value
[4] = blockers of cytochrome c efflux from mitochondria – biochemical, purified mitochondria (AID 1603); conditions: stronger effect = lower value;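 also: mouse liver mitochondria challenged with calcium chloride; signal normalized to the plate average as 100%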
[5] = polyglutamine aggregate formation blockers (AID 1604); conditions: polyglutamine-induced protein aggregation inhibition assay; stronger effect = higher value; tested at 2.5 µM
[6] = glutamate transport activators, MN-1 cells, MN-1 cell line (AID 1612); conditions: MN-1 motor neuron cells, stronger effect = higher value;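 also: tested at 1 µM final; 0% = mean of DMSO vehicle wells on each plate; positive means more glutamate uptake than control and negative means less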
[7] = GFP-Q80 aggregate reduction, neuronal-like cells, cell-based, NGF-treated PC12, GFPQ80 (AID 1614); conditions: PC12 NGF-treated GFP-polyQ80 inclusion reduction;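 also: lower means fewer inclusions and 0 means no inclusions at all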
[8] = 75Q-TubH aggregate inhibition, S. cerevisiae, yeast (AID 1616); conditions: S. cerevisiae 75Q-TubH polyglutamine aggregation suppression; stronger effect = higher value
[9] = compounds altering viability of human ES cells (AID 493140; call rule not given here;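 also: cells exposed to compounds for four days before counting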); conditions: human embryonic stem cell survival screen; stronger effect = higher value
[10] = P. berghei load reduction in hepatocytes – cell-based, HepG2, luciferase luminescence, HepG2 viability, primary screen (AID 624349; in the data active = parasite load remaining mostly below about 12%, no sharp cut-off; inactive = mostly above about 10%;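 also: 100% = mean of DMSO negative control wells on the same plate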); conditions: P. berghei liver stage in HepG2, luciferase luminescence, concentration not given here; parasite load remaining: stronger effect = lower value; viability: measured here: HepG2 viability without parasites
[11] = viability loss with induced miR-34 in A549 – imaging, A549 dox-inducible miR-34, nuclei and caspase counts, primary screen (AID 1347080); conditions: A549 miR-34 inducible, Hoechst nuclei count, 48 h
[12] = selective SMN2 exon splicing luciferase activators – cell-based, SMN2/SMN1 luciferase reporters (AID 1598; call rule not given here); conditions: SMN2 vs SMN1 luciferase splicing reporter cells, at 10 µM; SMN1 luciferase ratio: measured here: SMN1 luciferase reporter average; SMN2 luciferase ratio: measured here: SMN2 luciferase reporter average, stronger effect = higher value; SMN2/SMN1 luciferase ratio: stronger effect = higher value
[13] = target: Mitogen-activated protein kinase 7 (Homo sapiens) (UniProt Q13164); test: Gal4-ERK5 driven luciferase induction – cell-based, HTS, primary screen (AID 1508626;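 active = luciferase signal above three times the same-plate solvent-only control wells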;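 also: luciferase driven by Gal4-ERK5 fusion binding five Gal4 sites before minimal TATA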); conditions: HeLa Gal4-ERK5 transactivation, 18 h, at 5 µM, stronger effect = higher value
[14] = liver-stage malaria parasite load reduction – cell-based, known kinase inhibitor set, luminescence, hepatoma host viability (AID 624392; call rule not given here;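 also: infected cells incubated roughly two days before readout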); conditions: Plasmodium liver stage in hepatoma cells, luciferase luminescence, concentration not given here; liver cell % of control: measured here: host liver cell viability; parasite % of control: stronger effect = lower value
[15] = MELAS cybrid and Rieske KO viability enhancers – cell-based, MELAS cybrids, Rieske KO mouse fibroblasts, CellTiter-Glo, primary screen (AID 1508586;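 active = mean z-score across replicates of 1.96 or higher in either the MELAS or the Rieske mutant cell line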;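 also: z relative to plate mean and SD of compound and empty wells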); conditions: low glucose
[16] = galactose survival enhancers in mitochondrial complex I cybrids – cell-based, galactose medium, ATP luminescence, primary screen (AID 1645843;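 active = z-score of at least 1.8 in each of two replicates, scored against plate mean and spread of sample wells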;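 also: positive z means more ATP and so rescue of galactose-driven cybrid death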); conditions: complex I mutant cybrid cells, 72 h, stronger effect = higher value
[17] = stronger effect = lower value, cell number ratio, induced over uninduced
[18] = measured here: relative caspase fold change +Dox/-Dox
[19] = measured here: total cells with miR-34 induction, stronger effect = lower value
[20] = measured here: total cells without miR-34 induction

Chain of Mitogen-activated protein kinase 7 (Homo sapiens) (Q13164 whole entry, looked up, the tested form may be a part): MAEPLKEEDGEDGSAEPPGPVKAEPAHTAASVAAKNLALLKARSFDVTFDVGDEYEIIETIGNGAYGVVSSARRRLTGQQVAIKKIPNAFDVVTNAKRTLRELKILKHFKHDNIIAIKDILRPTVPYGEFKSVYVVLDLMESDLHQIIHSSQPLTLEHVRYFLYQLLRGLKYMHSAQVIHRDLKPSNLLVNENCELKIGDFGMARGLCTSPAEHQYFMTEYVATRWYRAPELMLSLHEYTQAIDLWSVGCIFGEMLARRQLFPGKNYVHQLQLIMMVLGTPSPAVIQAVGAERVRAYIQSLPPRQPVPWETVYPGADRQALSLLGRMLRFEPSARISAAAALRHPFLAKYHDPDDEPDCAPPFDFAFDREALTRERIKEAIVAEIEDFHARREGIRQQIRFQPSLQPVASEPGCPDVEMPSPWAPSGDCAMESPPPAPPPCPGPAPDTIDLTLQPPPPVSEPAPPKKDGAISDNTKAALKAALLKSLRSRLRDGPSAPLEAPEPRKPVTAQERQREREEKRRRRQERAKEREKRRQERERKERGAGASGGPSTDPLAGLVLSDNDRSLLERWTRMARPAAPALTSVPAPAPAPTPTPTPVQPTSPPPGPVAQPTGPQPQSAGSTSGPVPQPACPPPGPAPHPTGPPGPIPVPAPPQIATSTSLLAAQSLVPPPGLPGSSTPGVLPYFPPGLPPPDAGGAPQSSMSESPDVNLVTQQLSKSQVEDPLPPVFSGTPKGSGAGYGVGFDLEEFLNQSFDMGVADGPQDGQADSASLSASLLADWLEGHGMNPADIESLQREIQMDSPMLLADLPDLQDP

For `CC1(C)S[C@@H]2[C@H](NC(=O)[C@H](NC(=O)N3CCNC3=O)c3ccccc3)C(=O)N2C1C(=O)O` (stereo partly drawn), the inhibition [1] was 10.9%, the score [2] was 1.31 and the rescue above control [3] was -2.48. The cytochrome c release ratio [4] was 1.14, the inhibition of aggregation [5] was 54.5% and the glutamate uptake change [6] was 7.74%. For the same compound, the inclusion score [7] was 2, the aggregation suppression score [8] was 1.29 and the survival [9] was 4.75 (inactive). For the same compound, the parasite load remaining [10] was 188% (inactive) and 42.9% (inactive), the viability [10] was 87.9% and 114% and the fold change [11, 17] was 0.882 (inactive). It also gave a fold change [11, 18] of 3.93, a cell count [11, 19] of 12000 and a cell count [11, 20] of 13600.

For `O[N+]1=CC=CCC1=S.On1ccccc1=S.[Zn]`, the score [2] was 0.07, the SMN1 luciferase ratio [12] was 0.04 and the SMN2/SMN1 luciferase ratio [12] was 1.77 (active). The SMN2 luciferase ratio [12] was 0.08, the rescue above control [3] was 16 and the cytochrome c release ratio [4] was 1.27. It also gave an inhibition of aggregation [5] of 0%, a glutamate uptake change [6] of -74.2% and an aggregation suppression score [8] of -0.0147. For the same compound, the parasite load remaining [10] was -0.27% (inactive) and -0.08% (inactive), the viability [10] was 2.62% and 0% and the fold change [11, 17] was 0.416 (active). For the same compound, the fold change [11, 18] was 2.93, the cell count [11, 19] was 79 and the cell count [11, 20] was 190.

For `C=N[C@@H](C(=O)N[C@@H]1C(=O)N2[C@@H]1SC(C)(C)[C@@H]2C(=O)O)c1ccccc1`, the survival [9] was 22.6 (inactive), the parasite load remaining [10] was 47.6% (inactive) and 102% (inactive) and the viability [10] was 47.2% and 93.5%. The fold change [11, 17] was 0.849 (inactive), the fold change [11, 18] was 1.16 and the cell count [11, 19] was 8000. For the same compound, the cell count [11, 20] was 9420 and the luciferase signal [13] was 80 AU (inactive).

In the case of `CN(C)CC=CC(=O)Nc1cc2c(Nc3ccc(F)c(Cl)c3)ncnc2cc1OC1CCOC1` (stereo not drawn), the liver cell % of control [14] is reported as 39.8% and 42.2% and 47.1%, the parasite % of control [14] is reported as 0.262% (inactive) and 0.42% (inactive) and 32.1% (inactive) and the fold change [11, 17] is reported as 0.839 (inactive). For the same compound, the fold change [11, 18] was 1.69, the cell count [11, 19] was 2280 and the cell count [11, 20] was 2710. The z-score ([15]; MELAS cybrid survival, CellTiter-Glo 48 h, stronger effect = higher value) was 5.09 (active) and the z-score ([15]; Rieske KO mouse fibroblast survival, CellTiter-Glo 72 h) was 0.143.

For `C[C@]1(OC(=O)/C=C/c2ccccc2)C[C@@H](O)[C@]2(O)C=CO[C@@H](O[C@@H]3O[C@H](CO)[C@@H](O)[C@H](O)[C@H]3O)[C@@H]21`, the parasite load remaining [10] was 121% (inactive), the viability [10] was 74.8% and the fold change [11, 17] was 0.943 (inactive). For the same compound, the fold change [11, 18] was 0.61, the cell count [11, 19] was 9240 and the cell count [11, 20] was 9800. For the same compound, the luciferase signal [13] was 28 AU (inactive).

For `COc1cc(CNC(=O)CCCCC=CC(C)C)ccc1O`, the fold change [11, 17] was 0.954 (inactive), the fold change [11, 18] was 2.14 and the cell count [11, 19] was 9660. The cell count [11, 20] was 10100 and the z-score [16] was 0.315 (inactive).

For `CC(C)(C)NC(=O)C1CCC2C3CCC4NC(=O)C=C[C@]4(C)C3CC[C@]12C` (stereo partly drawn), the fold change [11, 17] was 0.939 (inactive), the fold change [11, 18] was 1.36 and the cell count [11, 19] was 8850. For the same compound, the cell count [11, 20] was 9430 and the z-score [16] was 0.345 (inactive).

With `CC[C@]1(O)CC2CN(CCc3c([nH]c4ccccc34)[C@@](C(=O)OC)(c3cc4c(cc3OC)N(C=O)C3[C@@](O)(C(=O)OC)C(OC(C)=O)[C@]5(CC)C=CCN6CC[C@]43C65)C2)C1` (stereo partly drawn) the fold change [11, 17] was 0.746 (inactive), the fold change [11, 18] was 1.38 and the cell count [11, 19] was 1340. For the same compound, the cell count [11, 20] was 1800 and the z-score [16] was -1.05 (inactive).

In the case of `O=C1NC(=O)c2c1c(-c1ccccc1)cc1[nH]c3ccc(O)cc3c21`, the fold change [11, 17] is reported as 0.992 (inactive) and 1.16 (inactive), the fold change [11, 18] is reported as 0.466 and 1.08 and the cell count [11, 19] is reported as 2060 and 2860. The cell count [11, 20] was 2080 and 2470 and the z-score [16] was -1.27 (inactive) and -0.655 (inactive).

In the case of `OCC1OC(n2cnc3c(NC4CCCC4O)ncnc32)C(O)C1O` (stereo not drawn), the fold change [11, 17] is reported as 0.907 (inactive), the fold change [11, 18] is reported as 0.906 and the cell count [11, 19] is reported as 9400. For the same compound, the cell count [11, 20] was 10400 and the z-score [16] was 0.73 (inactive).

With `C=CC1=C(C(=O)O)N2C(=O)C(NC(=O)C(=NOCC(=O)O)c3csc(N)n3)C2SC1` (stereo not drawn) the fold change [11, 17] was 0.923 (inactive), the fold change [11, 18] was 0.894 and the cell count [11, 19] was 8710. The cell count [11, 20] was 9440 and the z-score [16] was 0.065 (inactive).

With `O=C(OC1CC2CC3CC(C1)N2CC3=O)c1c[nH]c2ccccc12` (stereo not drawn) the fold change [11, 17] was 0.871 (inactive), the fold change [11, 18] was 2.24 and the cell count [11, 19] was 8970. The cell count [11, 20] was 10300 and the z-score [16] was 0.88 (inactive).

For `CC(=O)OC1CC2CCC3C(CC[C@@]4(C)C3CC([N+]3(C)CCCCC3)C4OC(C)=O)[C@@]2(C)CC1N1CCCCC1` (stereo partly drawn), the fold change [11, 17] was 0.934 (inactive), the fold change [11, 18] was 1.76 and the cell count [11, 19] was 9160. The cell count [11, 20] was 9800 and the z-score [16] was 0.43 (inactive).

In the case of `C=CCC1C=C(C)CC(C)CC(OC)C2O[C@@](O)(C(=O)C(=O)N3CCCCC3C(=O)OC(C(C)=CC3CCC(O)C(OC)C3)C(C)C(O)CC1=O)C(C)CC2OC` (stereo partly drawn), the fold change [11, 17] is reported as 1.03 (inactive), the fold change [11, 18] is reported as 1.03 and the cell count [11, 19] is reported as 5920. For the same compound, the cell count [11, 20] was 5760 and the z-score [16] was 0.96 (inactive).

With `CC(=O)OC1CC2CCC3C(CCC4(C)C3CC([N+]3(C)CCCCC3)C4OC(C)=O)C2(C)CC1[N+]1(C)CCCCC1` (stereo not drawn) the fold change [11, 17] was 0.885 (inactive), the fold change [11, 18] was 2.7 and the cell count [11, 19] was 8890. The cell count [11, 20] was 10000 and the z-score [16] was 0.825 (inactive).

With `COCC1=C(C(=O)OC(C)OC(=O)OC(C)C)N2C(=O)C(NC(=O)C(=NOC)c3csc(N)n3)C2SC1` (stereo not drawn) the fold change [11, 17] was 0.946 (inactive), the fold change [11, 18] was 1.68 and the cell count [11, 19] was 9860. For the same compound, the cell count [11, 20] was 10400 and the z-score [16] was 0.625 (inactive).

In the case of `COC1C=CO[C@@]2(C)Oc3c(C)c(O)c4c(O)c(c5c(nc6cc(C)ccn65)c4c3C2=O)NC(=O)C(C)=CC=CC(C)C(O)C(C)C(O)C(C)C(OC(C)=O)C1C` (stereo partly drawn), the fold change [11, 17] is reported as 0.986 (inactive), the fold change [11, 18] is reported as 1.96 and the cell count [11, 19] is reported as 9910. For the same compound, the cell count [11, 20] was 10000 and the z-score [16] was 1.96 (active).

In the case of `OCC1OC(n2cnc3c(NC4CCCC4)nc(Cl)nc32)C(O)C1O` (stereo not drawn), the fold change [11, 17] is reported as 0.88 (inactive), the fold change [11, 18] is reported as 1.42 and the cell count [11, 19] is reported as 9520. The cell count [11, 20] was 10800 and the z-score [16] was 1.5 (inactive).
